# Measurements as given in PubChem BioAssay AID1159606 (Sanford-Burnham Center for Chemical Genomics, 2016).
# The whole screen tested about 360,000 compounds, of which about 7,300 (2%) were called active. What follows is part of a selection rich in actives, with near analogues and random picks from the rest. A number with no mark means an inactive call. No stated cut-off is given here; in the data, active means inhibition above about 50%; inactive means the rest.
# Assay: inhibitors of TWEAK-Fn14 signaling, primary screen, luciferase reporter cells, uHTS (AID 1159606)
# Conditions: TWEAK-stimulated Fn14 reporter cells, luciferase luminescence, 8 h; at 10 µM; hits give high values
row,Compound,inhibition
1,CC(C)OC(=O)c1ccc(NCc2cc(O)ccc2O)cc1Cl,102% (active)
2,CCOC(=O)N1CCN(C(=O)Cn2cnc3ccccc3c2=O)CC1,-13.1%
3,CCOc1ccc(N2C(=O)CSC2=NC#N)cc1,11.8%
4,CN(C)C(=O)c1cccc(-c2cnc3sc(NCc4ccc5c(c4)OCO5)nn23)c1,81.9% (active)
5,CCCc1ccc(S(=O)(=O)N2CCN(C(=O)c3cc(C)on3)CC2)cc1,23.6%
6,CC(=O)OCCN(CCCn1c(-c2ccncc2)nc2ccccc21)c1nc(-c2ccc(C)cc2)cs1,4.36%
7,NS(=O)(=O)c1ccc(CNC(=O)c2cccc(S(=O)(=O)N3CCc4ccccc43)c2)cc1,3.71%
8,O=C(COC(=O)/C=C/c1cn(-c2ccccc2)nc1-c1cccnc1)Nc1ccc(Cl)cc1Cl,-65%
9,O=C(CSc1nc2ccccc2c(=O)n1-c1ccccc1F)N1CCOCC1,0.72%
10,C/C(CC1CC(C)(C)OC1=O)=N/Nc1nc(-c2ccccc2)cs1 (stereo unspecified),-29.9%
11,Cc1cc(C)cc(N(CCC#N)C(=O)CN2C(=O)NC3(CCCC3)C2=O)c1,-2.17%
12,COc1ccc(C(=NN)c2ccc(OC)cc2)cc1,-20.6%
13,COc1ccc(CCc2nc(-c3cccs3)no2)cc1,-31.5%
14,Cc1ccc2nc(-c3ccco3)c(Cc3cccc(Cl)c3)n2c1,10.4%
15,CCn1c(SCC(=O)Nc2cc(C)c(Cl)cc2OC)nnc1-c1ccco1,-18.4%
16,CC(=O)c1c(C)[nH]c(C(=O)COC(=O)c2cccs2)c1C,-16.3%
17,CC(C(=O)O)n1cnc2sc3c(c2c1=O)CCCC3 (stereo unspecified),-20.1%
18,COc1ccc(C(=O)OCC(=O)c2ccc(Cl)s2)c(OC)c1OC,-38.7%
19,Cc1ccc(F)c(S(=O)(=O)NC(=O)C2(C)CCN2C(=O)c2ccco2)c1 (stereo unspecified),4.06%
20,Cn1c(=O)oc2cc(S(=O)(=O)N3CCC(C(=O)Nc4ccc(OC(F)(F)F)cc4)CC3)ccc21,-4.22%
21,O=C(Cn1cnc2cc([N+](=O)[O-])ccc2c1=O)NC(=O)NCc1ccccc1,-1.13%
22,Cc1ccccc1-n1nnc2c(=O)oc3ccccc3c21,-3.42%
23,COc1ccccc1-n1c(SCC(=O)Nc2cccc(C(=O)O)c2)nnc1-c1ccccc1O,8.74%

row,Compound,inhibition
1,O=C(CSc1nnc(-c2cnccn2)n1Cc1ccco1)c1ccc(Cl)c(Cl)c1,-5.31%
2,Oc1cc(O)c2c(c1)OC(c1ccc(O)c(O)c1)C(O)C2 (stereo unspecified),-8.69%
3,O=C1c2ccncc2C(=O)N1C1CCCCC1,-3.74%
4,O=C(Nc1ccc2ccccc2c1)Nc1ccc2snnc2c1,74.8% (active)
5,CN(/C(=N/S(=O)(=O)c1cccs1)c1ccccc1)c1ccc(O)cc1,7.69%
6,COc1cc(NC(=O)COc2ccccc2Cl)ccc1NC(=O)C(C)C,-5.09%
7,Cc1nc(N2CCOCC2)c2c(C)c(C(=O)Nc3ccc(C(F)(F)F)cc3)sc2n1,-3.25%
8,FC(F)(F)Oc1ccccc1C(c1nnnn1C1CCCCC1)N1CCN(C/C=C/c2ccccc2)CC1 (stereo unspecified),24.4%
9,COCCCn1c(-c2cccs2)nc2nc3ccccc3nc21,34.3%
10,COc1ccc(-n2nnnc2-c2nc3ccccc3s2)cc1,74% (active)
11,O=C1NC(c2ccncc2)Nc2sc3c(c21)CCCC3 (stereo unspecified),-14.9%
12,Cc1ccc(OCCCC(=O)Nc2ccc3c(c2)OCCO3)cc1,63.9% (active)
13,CN(Cc1cccc2ncccc12)C(=O)CC1C(=O)NCCN1Cc1ccc(F)cc1 (stereo unspecified),-1.61%
14,O=C(Cn1nnc2ccccc2c1=O)Nc1cc(C(F)(F)F)ccc1N1CCOCC1,1.74%
15,O=C(CNC(=O)c1cccnc1)N/N=C/c1cc(Br)c(O)c(Br)c1,-15.2%
16,O=C(CCc1ccc(S(=O)(=O)NC2CCCCC2)cc1)NCc1ccccc1,1.8%
17,Clc1ccc(-n2nnnc2-c2cnc(-c3ccccn3)nc2-c2cccs2)cc1,10%
18,CC(C)c1ccc(/C=C2\NC(=O)NC2=O)cc1,18.4%
19,CCCCCCN1C[C@@H](O)[C@H](n2cc(COC(=O)c3ccccc3)nn2)C[C@@H]1c1ccc(Cl)cc1,11.1%
20,Cc1ccc(-c2cn3cc([N+](=O)[O-])ccc3n2)cc1,76.3% (active)
21,COCCNc1nc2nonc2nc1N1CCCC1c1nccs1 (stereo unspecified),-4.57%
22,CC1(C)Oc2ccc3ccc(=O)oc3c2/C(=N/O)C1=O,3.76%
23,COCCn1c(N)c(NCc2ccccc2)c(=O)[nH]c1=O,-0.79%

row,Compound,inhibition
1,CC(NC(=O)CCC(=O)N1CCN(S(=O)(=O)c2ccc(Cl)cc2)CC1)c1ccccc1 (stereo unspecified),4.74%
2,COc1cc(C(=O)NCc2nnc(SCC(=O)c3ccc(Cl)cc3)o2)cc(OC)c1OC,-10.8%
3,CCOC(=O)C1CCCN(C(=O)c2cc(-c3cccs3)oc2C)CC1 (stereo unspecified),31.6%
4,O=C(Nc1ccn(Cc2ccccc2)n1)c1n[nH]c([N+](=O)[O-])c1Cl,73.8% (active)
5,COc1ccc(C2CC(=O)C=C(NCC3CCCO3)C2)cc1 (stereo unspecified),-25.7%
6,O=C(NC1CC1)c1ccc(-c2ccccc2)cc1,-4.49%
7,COc1ccc(/C(O)=C2/C(=O)C(=O)N(c3nc(C)c(C)s3)C2c2ccco2)cc1 (stereo unspecified),15.4%
8,Cc1ccc(NC(=O)Cc2nc(COC(=O)C(C)NS(=O)(=O)c3ccc(C)cc3)cs2)cc1 (stereo unspecified),-7.54%
9,O=C(COc1cccc(F)c1)Oc1ccc(C(=O)c2ccccc2)cc1,10.4%
10,CCc1ccc(CN(C)C(=O)CCc2nnc(-c3ccc(-c4ccccc4)cc3)o2)nc1,35.3%
11,C=CCNc1nc(N)c(C(=C(C#N)C#N)c2ccccc2)s1,17.7%
12,COc1ccc(Sc2ccc(NC(=O)c3cccc(Cl)c3)cc2C#N)cc1,26.3%
13,COC(=O)[C@]12CCCCC=C1N(CCC1=CCCCC1)C(=O)[C@H](CC(=O)NCC1CCCCC1)C2,9.77%
14,Cc1cccc(NC(=S)NCCc2ccc(Cl)cc2)c1C,72% (active)
15,Cc1ccc(C)c(NC(=O)CSc2nc3c(oc4ccccc43)c(=O)n2-c2ccccc2)c1,25.1%
16,COc1ccc(C)cc1S(=O)(=O)N(CC(=O)Nc1cccc([N+](=O)[O-])c1)c1ccc(C)cc1,61.9% (active)
17,COC(=O)c1ccc2nc(-c3ccc(C)cc3)c(Cc3ccc(OC)cc3C)n2c1,-18.1%
18,Cc1n[nH]c(=O)c2c(NC(=O)COC(=O)c3ncc(Cl)c(Cl)c3Cl)oc(C)c12,-5.62%
19,Cc1cc(C)c(C)c(S(=O)(=O)Nc2cccnc2)c1C,-12.5%
20,O=C(Nc1nc2ccccc2s1)c1ccc2c(c1)OCO2,83.7% (active)
21,Cc1cc(-c2n[nH]c(=S)n2/N=C/C(Br)=C/c2ccccc2)n[nH]1,95% (active)
22,COc1cccc(-c2cc(NC(C)=O)c3ncc(-c4cccc(C(C)=O)c4)n3c2)c1,12.6%
23,OCCC1CN(Cc2cccc(O)c2)CCN1CCc1ccccc1 (stereo unspecified),15.9%

row,Compound,inhibition
1,O=C1c2ccccc2C(c2nc3ccccc3[nH]2)N1c1ccccc1 (stereo unspecified),20.9%
2,O=C(Nc1ccc(Cl)cc1)/C(=C1\CCCN1)[N+](=O)[O-],-36.6%
3,CCCOc1ccc(C(=O)C(CCC(CNCC)C(=O)c2ccc(OCCC)cc2)CNCC)cc1 (stereo unspecified),103% (active)
4,CCCCOC(=O)Nc1sc2nc(C)cc(C)c2c1-n1cccc1,0.84%
5,Cc1oc2cc([N+](=O)[O-])c(O)c([N+](=O)[O-])c2c1C(=O)c1ccc(Br)cc1,20%
6,C=CCC[C@@H](Cc1ccc(F)cc1)C(=O)O[C@H](CNC(=O)[C@H](CC=C)CC(=O)N(CCO)Cc1ccccc1)c1ccccc1,36.5%
7,COC(=O)c1ccc(NS(=O)(=O)c2cc3c4c(c2)C(C)C(=O)N4CCC3)cc1 (stereo unspecified),9.82%
8,COc1ccc(Nc2ncc(F)c(N3CCOCC3)n2)cc1,60.1% (active)
9,COc1cc(C(=O)Nn2c(O)c(C3=c4ccccc4=NC3=O)sc2=S)ccc1O,4.56%
10,O=C(NCCCO)c1cc2c([nH]c3ccccc32)c(-c2ccc(F)cc2)n1,54.8% (active)
11,C=CCN1CCN(C(=O)CCCc2ccccc2)CC1,86.5% (active)
12,OCCN1CCN(C(=S)c2ccc(-c3ccccc3)cc2)CC1,54.4% (active)
13,CCOC(=O)c1cc(-c2sc(NC(=O)c3ccccc3)nc2C)n(CCO)n1,-0.09%
14,CCCCn1c(O)c(N=NC(=O)Cn2c(C(F)(F)F)nc3ccccc32)c2ccccc21,-12.1%
15,COC(=O)[C@]12CCCCC=C1N(Cc1cccc3ccccc13)C(=O)[C@H](CC(=O)N1CCOCC1)C2,-1.32%
16,Fc1ccc(/C=N/n2c(COc3ccccc3)n[nH]c2=S)cc1,-16.7%
17,CCN(CC)C(=O)CC1(c2ccccc2OC)CCOC(C(C)C)C1 (stereo unspecified),-4.31%
18,O=C(NCc1ccccc1)C1c2ccccc2OCC(=O)N1C1CC1 (stereo unspecified),4.34%
19,Cc1ccc(Cn2cc(CN3CC(N4CCN(C)CC4)CS3(=O)=O)nn2)cc1 (stereo unspecified),-2.98%
20,CCc1ccc2oc(-c3ccc(N)cc3)nc2c1,60.2% (active)
21,COc1ccc(N2CC(C(=O)N[C@@H](C)C(=O)N3CCCCC3)CC2=O)cc1 (stereo partly specified),-3.79%
22,CC(C)CC(=O)N1CCN(Cc2ccccc2Br)CC1,-11.1%
